The values that follow come from PubChem BioAssay.

The target in assay [1] is Pantothenate synthetase (Mycobacterium tuberculosis (strain ATCC 25618 / H37Rv)) (UniProt P9WIL5). The assay can be described thus: Recombinant Mtb pantothenate synthetase (PanC) inhibitors, coupled enzyme, confirmatory (AID 375; call rule not given here;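 also: 0% = full reaction with vehicle and 100% = no enzyme background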). Conditions: coupled enzyme assay; at 10 µM, stronger effect = higher value.
Assay [2] is described as follows: reducers of endogenous Her2 protein level, primary screen, SKBR3 breast tumor cells, AlphaScreen, ATP viability (AID 461;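 active = Her2 level under about 52% in both replicate screens, with viability over 70% of control, limit read from the data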;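 as to Her2 level: lower value means less Her2 protein in the cells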;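 as to viability: percent of carrier control wells set as 100% viability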). The following applies: 18-24 h, measured here: SKBR3 viability, ATP luminescence, at 10 µM. (In Alpha technology, singlet oxygen from a donor bead excites a nearby acceptor bead.)
Assay [3] addresses Receptor tyrosine-protein kinase erbB-2 (Homo sapiens) (UniProt P04626). The description is as above. The following applies: 18-24 h, at 10 µM, stronger effect = lower value.
Assay [4] can be described thus: SK-BR-3 cell growth inhibitors, pilot screen, 24 h, human (AID 572;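 active = viability at or below 10% of carrier control in both of two separate runs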;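 also: compound exposure lasted between 18 and 24 h rather than exactly 24 h; 100% = carrier-treated control wells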). The following applies: SK-BR-3 viability, CellTiter-Glo luminescence, at 10 µM, stronger effect = lower value. Background: ATP-based viability assays read luminescence as a measure of living cells.
Assay [5] is described as follows: HUVEC growth inhibition – cell-based, human, primary screen (AID 575;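 active = viability at or below 30% in both replicate assays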;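 also: 100% = median of untreated cell wells with 0.1% DMSO on each plate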). Conditions: HUVEC proliferation, CellTiter-Glo luminescence, 72 h; at 10 µM; stronger effect = lower value.
Assay [6] in a line: growth inhibitors of H69AR lung tumor, primary screen, human, duplicate replicates (AID 580;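 active = viability at or under a set limit in both replicates, limit being median viability minus 3 SD, cut at about 48% in these data, passing the limit was not always enough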;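 also: 100% = mean luminescence of untreated wells and 0% = no signal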). The following applies: H69AR lung tumor cells viability, ATP luminescence, 72 h; at 10 µM; stronger effect = lower value.
A short description of assay [7]: reversal of MRP1-mediated doxorubicin resistance, pilot screen, H69AR cells, doxorubicin co-treatment (AID 601;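 active = viability loss from added drug above about 55%, and viability with drug at most 40%, in both replicates, limit read from the data, passing the limit was not always enough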). Conditions: CellTiter-Glo, 72 h, at 10 µM; for differential viability (reversal): stronger effect = higher value.
Assay [8] is described as follows: 384-well plate pilot, post-Golgi transport modulator project, inhibition of yeast transport mutant growth (AID 636; in the data active = inhibition above about 31%). Conditions: absorbance 615 nm, about 18 h, stronger effect = higher value.
Assay [9] in a line: growth suppression of yeast trafficking mutant, preliminary HTS, modulators of trafficking downstream of Golgi apparatus project, 1536-format plate, OD 615 nm (AID 637; in the data active = inhibition above about 30%). The following applies: yeast transport mutant growth, absorbance 615 nm, 18 h; stronger effect = higher value.
A short description of assay [10]: OD615 S. cerevisiae growth inhibition, permissive medium, pilot counter-assay, permissive growth control for S. cerevisiae lifespan shortening project (AID 705). The following applies: OD615, 24 h, at 10 µM, stronger effect = higher value.
The nature of assay [11]: Restrictive medium S. cerevisiae growth inhibition, OD615, pilot screen of yeast lifespan reduction project, restrictive growth control (AID 706;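 active = growth inhibition above a set limit, 3 SD over mean compound inhibition, in both replicates, cut at about 43% in these data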;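 also: modified DeaD lifespan yeast strain shifted to restrictive glucose medium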). The following applies: OD615, 48 h, at 10 µM, stronger effect = higher value.
A short description of assay [12]: viability gain of MRP-1-high H69AR cells under doxorubicin, pilot screen, MRP-1 activator project, CellTiter-Glo, duplicate (AID 807;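 active = viability increase at or above a cutoff of the median across tested compounds plus 3 SD, cut at about 8.5% in these data, passing the limit was not always enough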;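 also: compound pretreatment 18-22 h then 72 h combined with doxorubicin; 0% = doxorubicin alone and 100% = vehicle without doxorubicin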). Conditions: H69AR viability with doxorubicin, CellTiter-Glo luminescence; at 10 µM; stronger effect = higher value.
A short description of assay [13]: growth suppression of beta-catenin knockout HCT116, pilot screen, human colon tumor cells (AID 823;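 active = cell viability at or below a set limit in both duplicate runs, the limit being the all-compound median minus 4 SD, cut at about 23% in these data, passing the limit was not always enough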;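 also: 0% = wells killed by 20 µM Hyamine and 100% = untreated DMSO cell wells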). Conditions: CellTiter-Glo, 60 h, at 10 µM, stronger effect = lower value.
Assay [14] in a line: growth suppression of PTEN-deleted HCT116, pilot screen, cell-based, HCT116 clonal line, CellTiter-Glo (AID 824;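 active = viability at or below 27.92% in each of two runs, the all-compound median minus 4 SD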;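 also: 0% = 20 µM Hyamine control and 100% = vehicle cell control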). Conditions: 60 h, at 10 µM, stronger effect = lower value.
Assay [15] can be described thus: inhibitors of the yeast RAM network, pilot screen, dse1pr::URA3 reporter, 5-FOA selection (AID 869;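 active = inhibition over a set limit, the all-compound mean plus 3 SD, in both replicate runs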;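 also: 0% = DMSO wells with no growth and 100% = 10 µM 1-NA-PP1 with full growth; RAM network block rescues cells from 5-FOA so hits raise OD615 growth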). Conditions: S. cerevisiae dse1pr::URA3 5-FOA growth, OD615, 2 d, at 10 µM, stronger effect = higher value.
A short description of assay [16]: RAM signaling pathway blockade in yeast – S. cerevisiae, Pdr1DBD-CYC8 efflux-inhibited sensitized strain, primary screen (AID 1298;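 active = RAM network inhibition above 8.4% in each of two replicates, 3 SD over the compound average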;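 also: 0% = DMSO untreated cells without growth and 100% = 10 µM 1-NA-PP1 full growth; higher means more yeast growth rescued from 5-FOA killing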). The following applies: S. cerevisiae cbk1-as DSE1-URA3 strain, 5-FOA growth OD615, 2 d; at 50 µM; stronger effect = higher value.
Setting [17] is: H69AR cells + 2 uM doxorubicin, measured here: viability with 2 uM doxorubicin, stronger effect = lower value.
Where [18] appears, read: H69AR cells, compound alone cytotoxicity.

Results filed as inconclusive are left out. Calls of active or inactive are those of the source.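 The calls were made as follows, unless noted: active = growth inhibition above 25% in both replicates, a cutoff set 3 SD above the mean; inconclusive = above 25% in only one replicate; inactive = the rest.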

Chain of Pantothenate synthetase (Mycobacterium tuberculosis (strain ATCC 25618 / H37Rv)) (P9WIL5 whole entry, looked up): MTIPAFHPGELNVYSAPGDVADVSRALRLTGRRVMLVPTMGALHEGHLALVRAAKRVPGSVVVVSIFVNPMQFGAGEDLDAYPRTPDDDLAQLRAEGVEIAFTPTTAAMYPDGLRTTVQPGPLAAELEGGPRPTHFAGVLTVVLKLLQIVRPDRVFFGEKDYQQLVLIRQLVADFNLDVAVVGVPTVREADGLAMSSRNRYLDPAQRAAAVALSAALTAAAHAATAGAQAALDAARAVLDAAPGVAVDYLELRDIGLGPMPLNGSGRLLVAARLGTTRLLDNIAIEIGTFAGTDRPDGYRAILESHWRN
Chain of Receptor tyrosine-protein kinase erbB-2 (Homo sapiens) (P04626 whole entry, looked up): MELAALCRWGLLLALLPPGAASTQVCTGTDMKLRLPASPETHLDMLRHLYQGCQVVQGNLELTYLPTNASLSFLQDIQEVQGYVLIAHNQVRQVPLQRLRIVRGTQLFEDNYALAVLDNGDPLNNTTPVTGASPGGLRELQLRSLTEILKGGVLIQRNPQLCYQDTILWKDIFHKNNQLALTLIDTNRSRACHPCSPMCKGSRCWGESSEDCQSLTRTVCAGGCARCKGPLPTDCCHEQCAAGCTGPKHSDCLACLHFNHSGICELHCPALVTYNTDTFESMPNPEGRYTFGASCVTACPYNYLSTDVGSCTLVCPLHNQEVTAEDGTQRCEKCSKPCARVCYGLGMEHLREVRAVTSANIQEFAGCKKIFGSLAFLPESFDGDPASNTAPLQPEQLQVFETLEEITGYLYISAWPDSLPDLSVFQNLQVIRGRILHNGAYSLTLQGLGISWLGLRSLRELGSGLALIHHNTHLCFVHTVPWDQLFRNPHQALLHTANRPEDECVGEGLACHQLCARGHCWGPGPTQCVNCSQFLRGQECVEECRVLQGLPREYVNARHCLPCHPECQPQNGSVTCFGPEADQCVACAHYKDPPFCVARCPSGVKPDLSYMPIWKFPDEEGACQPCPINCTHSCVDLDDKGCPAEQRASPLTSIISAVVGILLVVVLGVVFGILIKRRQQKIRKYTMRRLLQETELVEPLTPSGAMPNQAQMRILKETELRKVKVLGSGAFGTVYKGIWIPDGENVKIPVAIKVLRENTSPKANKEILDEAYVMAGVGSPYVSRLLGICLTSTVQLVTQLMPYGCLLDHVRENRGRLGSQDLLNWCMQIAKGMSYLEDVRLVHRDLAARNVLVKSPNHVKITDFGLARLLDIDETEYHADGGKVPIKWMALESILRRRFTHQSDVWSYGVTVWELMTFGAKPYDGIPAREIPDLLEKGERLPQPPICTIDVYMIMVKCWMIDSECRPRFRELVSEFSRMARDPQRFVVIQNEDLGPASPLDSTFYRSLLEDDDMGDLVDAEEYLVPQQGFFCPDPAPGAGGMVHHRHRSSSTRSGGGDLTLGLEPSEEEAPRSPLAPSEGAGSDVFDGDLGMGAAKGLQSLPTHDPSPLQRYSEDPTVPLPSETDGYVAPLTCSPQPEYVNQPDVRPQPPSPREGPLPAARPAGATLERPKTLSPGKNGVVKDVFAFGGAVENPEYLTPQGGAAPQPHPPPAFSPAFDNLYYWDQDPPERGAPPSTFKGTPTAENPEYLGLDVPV

In the case of `CCc1ccc(OCCCN=C(C)c2c(O)n(C)c(=O)n(C)c2=O)cc1`, the inhibition was 0% (inactive) in assay [1], -1.95% (inactive) in assay [8], 1.83% (inactive) in assay [9] and 0.12% (inactive) in [15]. The viability in [2] is 92%; in [4] it was 92% (inactive); in assay [5] it was 77.7% (inactive); in [6] it was 85.1% (inactive); in assay [7] (setting [17]) it was 83.8%; in [7] (setting [18]), 85.1%. Besides, the viability in assay [13] was 77.3% (inactive); in assay [14], 80.8% (inactive). Also, the Her2 level in [3] is 85.5% (inactive). Moreover, in assay [7] (H69AR cells + 2 uM doxorubicin), the differential viability (reversal) is 1.31% (inactive). The growth inhibition was -6.49% (inactive) in assay [10] and -4.79% (inactive) in assay [11]. In addition, the viability increase in assay [12] is 0.23% (inactive). The RAM network inhibition in [16] is -0.72% (inactive).

As to `CP(C)(=O)CCC(=O)O`, the inhibition was 0% (inactive) in [1], -4.94% (inactive) in assay [8], 3.44% (inactive) in [9] and 0.42% (inactive) in assay [15]. The viability in assay [2] was 101%; in [4], 101% (inactive); in assay [5], 81.4% (inactive); in [6] it was 100% (inactive); in [7] (setting [17]), 82.1%; in [7] (setting [18]) it was 100%. The viability is 101% (inactive) in assay [13] and 98.1% (inactive) in assay [14]. In [3], the Her2 level is 105% (inactive). Besides, in assay [7] (H69AR cells + 2 uM doxorubicin), the differential viability (reversal) was 18.2% (inactive). Further, the growth inhibition is -18% (inactive) in assay [10] and -19.2% (inactive) in assay [11]. Also, the viability increase in assay [12] is 0.16% (inactive). The RAM network inhibition in assay [16] is 2.22% (inactive).

Turning to `c1ccc(C2NCc3ccccc3-n3cccc32)cc1` (centres undefined), the inhibition in assay [1] is 0% (inactive); in assay [8] it was -4.53% (inactive); in assay [9] it was 1.67% (inactive); in assay [15], 2.53% (inactive). For the same molecule, the viability in assay [2] was 86%; in assay [4], 86% (inactive); in assay [5], 104% (inactive); in assay [6], 84.2% (inactive); in assay [7] (setting [17]) it was 78.4%; in [7] (setting [18]) it was 84.2%. Further, the viability in assay [13] is 68.2% (inactive); in [14], 78.5% (inactive). Besides, the Her2 level in assay [3] is 93.5% (inactive). For the same molecule, the differential viability (reversal) in assay [7] (H69AR cells + 2 uM doxorubicin) was 5.83% (inactive). Moreover, the results for the growth inhibition in assay [10] and in assay [11] were -19% (inactive) and -22.7% (inactive), respectively. In assay [12], the viability increase is -3.44% (inactive). For the same molecule, the RAM network inhibition in assay [16] was 2.46% (inactive).

For `CCOC(=O)C1SC2(C(F)(F)C(F)F)CC1(O)c1c(c(OC)c3occc3c1OC)O2` (centres undefined), the values for the growth inhibition in assay [10] and in [11] were -4.93% (inactive) and -26.4% (inactive), respectively. For the same molecule, the viability increase in assay [12] was -0.89% (inactive). Besides, the values for the viability in assay [13] and in assay [14] were 98.4% (inactive) and 86.9% (inactive), respectively. Also, in [15], the inhibition was 1.6% (inactive). For the same molecule, in [16], the RAM network inhibition is 6.2% (inactive).

With `CCOc1ccc(C2SCC(=O)Nc3c2c(=O)[nH]n3C2CCCCCC2)cc1` (centres undefined), the inhibition in assay [1] was 0% (inactive); in assay [8], -5.2% (inactive); in assay [9], -7.62% (inactive); in [15] it was 2.26% (inactive). In addition, the viability is 110% in [2]; 110% (inactive) in assay [4]; 63.8% (inactive) in assay [5]; 57.2% in [7] (setting [17]); 58.3% in [7] (setting [18]); 97.7% (inactive) in assay [13]. For the same molecule, the Her2 level in assay [3] is 108% (inactive). Moreover, the differential viability (reversal) in [7] (H69AR cells + 2 uM doxorubicin) was 1.13% (inactive). The results for the growth inhibition in [10] and in assay [11] were -17.8% (inactive) and -3.29% (inactive), respectively. The viability increase in assay [12] was -7.49% (inactive). The RAM network inhibition in assay [16] is 4% (inactive).

In the case of `O=c1cccc2n1CC1CC2CN(c2ncnc3c2cnn3-c2ccccc2)C1` (centres undefined), the growth inhibition was -14.6% (inactive) in assay [10] and -18.5% (inactive) in assay [11]. Further, in assay [12], the viability increase was -1.4% (inactive). Further, the viability in [13] and in assay [14] was 101% (inactive) each time. The inhibition in assay [15] was 1.7% (inactive). Besides, the RAM network inhibition in [16] is 1.58% (inactive).

One may read the inhibition as the drop in the measured response relative to a control, in per cent. Broadly, the viability is a read-out of living cells in per cent, often relative to untreated cells.
